# Measured values: the supplement of paper PMC12024424
# Counter-ions that a name gives are not always drawn.
# System: Staphylococcus aureus Sa2 (MRSA, cystic fibrosis isolate)
# Assay: growth reduction vs untreated control (viable cell count); higher = stronger antibacterial activity; extreme values may be limits of the assay
# Settings: 0.1 mM; 24 h
# Experimental: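 Single-dose screen of the MedChem Express Drug Repurposing Library (0.1 mM, 1% DMSO) against planktonic MRSA S. aureus Sa2 (CF isolate) in TSB in 96-well plates, 37 °C aerobic, 24 h. Assays were run in triplicate and repeated twice.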
row,SMILES,growth reduction [%]
1,O=C(O)c1ccc(-n2nc(-c3ccccc3O)nc2-c2ccccc2O)cc1 [Deferasirox],99
2,Clc1ccc(C(Cn2ccnc2)OCc2ccc(Sc3ccccc3)cc2)c(Cl)c1 (stereo not given) [Fenticonazole (Nitrate)],100
3,CCCCCCCCc1ccc(CCC(N)(CO)CO)cc1 [Fingolimod],100
4,CC(=O)OC[C@H]1O[C@@H]([S-])[C@H](OC(C)=O)[C@@H](OC(C)=O)[C@@H]1OC(C)=O.CCP(CC)CC.[Au+] [Auranofin],100
5,O=[N+]([O-])c1ccc(O)c2ncccc12 [Nitroxoline],100
6,COc1ccc(C(=O)NC2(C(=O)O)Cc3ccccc3C2)cc1OCCc1cccc(C)c1,96
7,N#Cc1ccc(Oc2ccc3c(c2)COB3O)cc1 [Crisaborole],100
8,C[C@H]1Cc2c([nH]c3cc(Cl)c(F)cc23)[C@@]2(N1)C(=O)Nc1ccc(Cl)cc12 [Cipargamin],100
9,CC1=C(C)C(=O)C(CCCCCCCCCC[P+](c2ccccc2)(c2ccccc2)c2ccccc2)=CC1=O [Visomitin],100
10,OCCN1CCN(CC/C=C2/c3ccccc3Sc3ccc(C(F)(F)F)cc32)CC1 [Flupentixol dihydrochloride],100
11,Nc1ccc2cc3ccc(N)cc3nc2c1 [Proflavine (hemisulfate)],100
12,CCCCc1oc2ccc(NS(C)(=O)=O)cc2c1C(=O)c1ccc(OCCCN(CCCC)CCCC)cc1 [Dronedarone],100
13,COc1cc(NC(C)CCCN)c2ncccc2c1 (stereo not given) [Primaquine (Diphosphate)],94
14,C=C[C@@H]1C[C@]1(NC(=O)[C@@H]1C[C@@H]2CN1C(=O)[C@H](C(C)(C)C)NC(=O)O[C@@H]1C[C@H]1CCCCCc1nc3ccc(OC)cc3nc1O2)C(=O)NS(=O)(=O)C1CC1 [Grazoprevir potassium salt],100
15,Clc1ccccc1C(c1ccccc1)(c1ccccc1)n1ccnc1 [Clotrimazole],100
16,NCCCC[C@H](NC(=O)[C@@H](NC(=O)[C@H](Cc1c[nH]c2ccccc12)NC(=O)[C@H](CCCCN)NC(=O)[C@H](CCCCN)NC(=O)[C@H](Cc1c[nH]c2ccccc12)NC(=O)[C@H](Cc1c[nH]c2ccccc12)NC(=O)[C@H](CCCCN)NC(=O)[C@@H](N)CCCCN)C(c1ccccc1)c1ccccc1)C(N)=O,100
17,Cc1c2c(nn1C)CSCc1cc(n(C)n1)CSc1cc(c3ccccc3c1)OCCCc1c(C(=O)O)n(C)c3c-2c(Cl)ccc13,100
18,NC(=O)[C@@H]1CC[C@@H]2CN1C(=O)N2OS(=O)(=O)O [Avibactam (sodium)],97
19,C=CC(N)CCC(=O)O (stereo not given) [Vigabatrin (hydrochloride)],100
20,CCOC(=O)C1=C(C)NC(C)=C(C(=O)OC)C1c1cccc(Cl)c1Cl (stereo not given) [Felodipine],100

row,SMILES,growth reduction [%]
1,CC1(C)CCC2=C(O1)c1ccccc1C(=O)C2=O [β-Lapachone],100
2,CC1(C)CC[C@]2(C(=O)O)CC[C@]3(C)[C@H](C(=O)C=C4[C@@]5(C)C=C(C#N)C(=O)C(C)(C)[C@@H]5CC[C@]43C)[C@@H]2C1 [Bardoxolone],100
3,Cc1cc(CC(C)CC(C)(C)C)n(O)c(=O)c1 (stereo not given) [Piroctone olamine],100
4,CCCCCCCCCCCCCCCC[N+](C)(C)CCN(Cc1ccc(OC)cc1)c1ncccn1 [Thonzonium (bromide)],100
5,Cc1nc(C(=O)NCC(=O)O)c(O)c2ccc(Oc3ccccc3)cc12 [Roxadustat],98
6,Cc1cccc(/C=N/Nc2cc(N3CCOCC3)nc(OCCc3ccccn3)n2)c1 [Apilimod (mesylate)],93
7,C[C@@H](NCCCc1cccc(C(F)(F)F)c1)c1cccc2ccccc12 [Cinacalcet (hydrochloride)],100
8,O=C(O)Cc1ccccc1Nc1c(Cl)cccc1Cl [Diclofenac],100
9,Cc1noc(-c2ccc(-c3ccc(C4(C(=O)O)CC4)cc3)cc2)c1NC(=O)O[C@H](C)c1ccccc1,100
10,O=C(Nc1ccc(F)cc1)c1cnc(SCc2cc(OC(F)(F)F)ccc2B(O)O)nc1,100
11,Cc1nc2c([nH]1)-c1ccccc1N(C(=O)c1ccc(NC(=O)c3ccccc3-c3ccccc3)cc1)CC2 [Conivaptan (hydrochloride)],100
12,O=C(O)c1cc(-c2ccc(F)cc2F)ccc1O [Diflunisal],98
13,O=C(CCCCCCNC(=O)c1cnc(N(c2ccccc2)c2ccccc2)nc1)NO [Ricolinostat],100
14,C[C@H](CCC(=O)O)[C@H]1CC[C@H]2[C@@H]3[C@H](O)C[C@@H]4C[C@H](O)CC[C@]4(C)[C@H]3CC[C@]12C [Chenodeoxycholic Acid],99
15,C=C1C[C@H]2[C@@H]3CCC4=CC(=O)CC[C@@H]4[C@H]3CC[C@]2(C)[C@@]1(OC(C)=O)C(C)=O [Nestoron],98
16,CC1(C)CCC(C)(C)c2cc(Cn3cccn3)c(/C=C/c3ccc(C(=O)O)cc3)cc21 [Palovarotene],100
17,CC(C)(C)c1nc(-c2cccc(NS(=O)(=O)c3c(F)cccc3F)c2F)c(-c2ccnc(N)n2)s1 [Dabrafenib (Mesylate)],90
18,CC(C)c1c(C(=O)Nc2ccccc2)c(-c2ccccc2)c(-c2ccc(F)cc2)n1CC[C@@H](O)C[C@@H](O)CC(=O)O [Atorvastatin (hemicalcium salt)],98
19,CC(C)=CCC/C(C)=C/CC/C(C)=C/CSc1ccccc1C(=O)O [Salirasib],100
20,O=c1nc(OC[C@@H]2COCCO2)cc2n1CCc1cc(C#CC3CC3)ccc1-2,93
